Our source for the growth values is PubChem BioAssay (NCI).

The structures appear in SMILES notation. The panel holds about 83,000 compounds, 20% with a hit somewhere; the sample as a whole holds those more often.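 Each cell line was grown in a 96-well plate and treated with one concentration of compound for 48 hours. Values below 10 were considered active.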 Activity calls are given as the source filed them.

The experiment relates to HL-60(TB) leukemia. Description: NCI-60 one-dose screen, 48 h (100 = growth as untreated, 0 = no growth, -100 = all killed). The following applies: 10 µM unless noted.
Turning to `CC(=O)NC1=C(C#N)C(c2ccccc2Cl)c2c(ccc3ccccc23)O1` (stereo not given), the growth was 29.7% (inactive). For the compound `COC(=O)c1cc2c(n1Cc1ccccc1)-c1oncc1CCC2`, the growth was 28.9% (inactive). For the compound `COc1cc(/C=N/n2c(CN3CCOCC3)nc3ccccc3c2=O)cc(OC)c1OC`, the growth is 98.1% (inactive). Regarding `CC(=O)Oc1ccc(/C=N/NC(N)=S)nc1`, the growth is 64.3% (inactive).

With `CC1=C[C@H]2c3c(c(O)c(O)c4oc5ccccc5c(=O)c34)[C@H](c3cc(O)c(O)c4oc5ccccc5c(=O)c34)[C@H]2C(C)(C)C1`, the growth is -23% (active). Take `CC(Sc1nc2ccccc2c(=O)n1CCc1ccc(S(N)(=O)=O)cc1)C(=O)Nc1ccc(Cl)cc1` (stereo not given): the growth was 86.2% (inactive). With `O=C(Nc1cn[nH]c1-c1nc2ccc(CN3CCOCC3)cc2[nH]1)NC1CC1`, the growth is -27.1% (active). As for `COc1ccc(-c2nn(-c3ccc(NC(=O)c4cc(C(F)(F)F)cc(C(F)(F)F)c4)cc3)cc2-c2ccncc2)cc1Cl`, the figure is 73.6% (inactive). As for `Nc1ccc(C2=NN(C(=O)c3cc(-c4ccc(Cl)cc4)nc4ccccc34)C(c3ccc(Cl)cc3)C2)cc1` (stereo not given), the figure is -4.63% (active).

Turning to `Clc1ccc2c(c1)C(Br)c1cc(Cl)cc(Cl)c1-2` (stereo not given), the growth is 81.3% (inactive). The figure for `CN(C)CCC(=O)c1ccc([N+](=O)[O-])cc1` is 114% (inactive); for `O=C(CBr)OCc1ccc([N+](=O)[O-])o1` it is 118% (inactive). For `OC[C@H]1OC([S-])[C@H](O)[C@@H](O)[C@@H]1O.[Au+]` (stereo not given in full), the growth is 95.1% (inactive). `OCc1ccc(N2CCc3cccc(F)c3C2)cc1Cl`: the growth is 80.5% [0.1 µM] (inactive). For `CN1CCN(Cc2ccc(NC(=O)c3cncc(C#Cc4cnccc4C#N)c3)cc2C(F)(F)F)CC1`, the growth was 24.7% (inactive). Take `COc1cc(CNS(=O)(=O)c2ccc(C)cc2)ccc1OCc1cn(-c2ccccc2)nn1`: the growth was 85.2% (inactive). With `Cc1cn(-c2cc(NC(=O)c3cccc(C#Cc4cccc5[nH]nc(N)c45)c3)cc(C(F)(F)F)c2)cn1`, the growth was 12.5% (inactive).

With `CCCOc1ccc(/C=N/Nc2cc(C)nc3ccc(Br)cc23)cc1`, the growth was 55.3% (inactive). As for `COc1cc(-c2nc(-c3nc4cc(C(=O)c5ccccc5)ccc4[nH]3)cc3c2[nH]c2ccccc23)cc(OC)c1OC`, the figure is 89.7% (inactive); as for `c1cc[n+](Cc2ccnc3ccccc23)cc1`, 84.7% (inactive). For the compound `CN(C)CCSC1=Nc2ccc(Cl)cc2C(c2ccccc2Cl)N(C)C1` (stereo not given), the growth is 35.1% (inactive). As for `COc1ccc2c(c1)N(CCO)C1=C(C(=O)OC1)C2c1ccc(OC)c(OC)c1` (stereo not given), the figure is -2.68% (active); as for `CC(=O)N1c2ccccc2NC2=C(C(=O)NC2(C)C)C1c1ccco1` (stereo not given), 65.1% (inactive); as for `Cc1c(Cl)cccc1NC(=O)c1sc2nc3c(cc2c1N)CCCCCC3`, -15.9% (active). As to `CCCCOC(=O)Oc1ccc(C(=O)Oc2ccc(OCC)cc2)cc1`, the growth was 109% (inactive). For `Cc1c(NC(=O)OC[C@@H]2COCCN2)cn2ncnc(Nc3ccc4c(cnn4Cc4cccc(F)c4)c3)c12`, the growth is -25.6% (active). Turning to `CCCCCCCCCCCCCC[n+]1cccc(C(N)=O)c1`, the growth is -55.9% (active).

As for `COc1ccc(C(OCC2OC(n3ccc(NC(=O)c4ccccc4)nc3=O)C(O)C2O)(c2ccccc2)c2ccccc2)cc1` (stereo not given), the growth was 22.9% (inactive). On to `COc1ccc2c(c1)[nH]c1c(/C=C/c3ccccc3)nccc12`, for which the growth was 61.1% (inactive). For the compound `Clc1nc(Cl)c2ncn(CC3(Cn4cnc5c(Cl)nc(Cl)nc54)COC3)c2n1`, the growth was -75.5% (active). On to `O=C1C=CC(=O)N1c1cccc2c1CCCC2`, for which the growth was 34.2% (inactive). For the compound `O=C1/C(=C/c2cn(-c3ccccc3)nc2-c2ccccc2)SC(=S)N1c1ccccc1`, the growth was 103% (inactive). Turning to `CO[C@H]1/C=C(/C)CCC[C@H](C)[C@H](O)[C@@H](C)C(=O)C(C)(C)[C@@H](O)CC(=O)O[C@@H]1/C(C)=C/c1csc(C)n1`, the growth was 24.3% (inactive).

Regarding `O=C(CCCC(=O)Nc1ccc(Cn2nnc3cc(Cl)c(Cl)cc32)cc1)Nc1ccc(CN2N=NC3C=C(Cl)C(Cl)=CC32)cc1` (stereo not given), the growth was 89.7% (inactive). Turning to `Fc1ccc(-c2nc(-c3nc4ncccc4[nH]3)cc3c2[nH]c2ccccc23)cc1F`, the growth is 86.4% (inactive).

For the compound `COc1ccc2c(c1)OC(N(C(C)=O)C(C)=O)=C(C#N)C2c1ccc(F)cc1` (stereo not given), the growth was -18.9% (active). For the compound `COc1ccc(-c2cc(-c3cccnc3)nc(S(=O)(=O)CC(=O)Nc3ccc(C)cc3)c2C#N)cc1OC`, the growth is 113% (inactive). In the case of `c1ccc(-c2ccc3c(c2)C2(CCNCC2)CN3)cc1`, the growth was 93.7% (inactive). For the compound `COc1ccc(-c2[nH]ncc2-c2cc(OC)c(OC)c(OC)c2)cc1`, the growth is -35.5% (active). As for `N#Cc1c(N)nc2c(c1N)C(c1ccc(F)cc1)c1ccc(N)cc1O2` (stereo not given), the growth was 110% (inactive).
